Assay outcomes from PubChem BioAssay.
Hits are enriched below; roughly 3.2% of the tested compounds scored in any of these assays.
CDK5 inh: blocks human CDK5/p35 kinase activity. 330,000 tested, 0.01% active. Recombinant CDK5/p35, ADP-Glo luminescence, 60 min. inhibition, % at 10 µM. Q00535+Q15078;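 active = highest replicate inhibition of at least 50% and at least 75% of replicates reaching 50%; inconclusive = only one of the two criteria met; inactive = both criteria failed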;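 note: plate controls were DMSO neutral control for no effect and GW8510 at 10 µM for full effect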
esBAF inh: SWI/SNF esBAF complex inhibition; mouse ES cells, Bmi1-luciferase knock-in reporter, 24 h; 100% = twice the neutral-well signal; reporter increase, % at 12.5 µM; 350,000 tested, 2% active; AID 602393; in the data active = activation above about 40%; inconclusive = no clear call, values can overlap the other calls;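 note: 0% = median of the plate's neutral control wells and 100% = double that signal; a rise in the Bmi1 reporter signal indicates esBAF inhibition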
Rtt109 HAT inh: C. albicans Rtt109 histone acetyltransferase inhibition | purified Rtt109/Vps75, ThioGlo CoA-SH fluorescence, 4 h | inhibition, % at 34.9 µM | 330,000 tested, 0.16% active;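 active = inhibition of at least 50% in every replicate; inconclusive = best replicate reaches 50% inhibition but some replicates fall short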
Target sequence (Q5AAJ8 whole entry, looked up): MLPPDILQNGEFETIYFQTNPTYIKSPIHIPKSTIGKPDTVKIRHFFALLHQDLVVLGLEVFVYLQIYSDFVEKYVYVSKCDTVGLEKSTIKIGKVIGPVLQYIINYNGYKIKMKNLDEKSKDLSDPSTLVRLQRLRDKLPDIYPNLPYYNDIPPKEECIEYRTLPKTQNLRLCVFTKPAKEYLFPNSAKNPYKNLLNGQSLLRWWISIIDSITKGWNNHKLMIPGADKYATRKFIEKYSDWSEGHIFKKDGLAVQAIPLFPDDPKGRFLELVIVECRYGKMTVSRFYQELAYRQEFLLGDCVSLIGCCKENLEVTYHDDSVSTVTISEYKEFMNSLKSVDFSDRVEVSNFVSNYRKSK
SMARCA2 activ: activators of SMARCA2 function; MG213 cells, MMTV-luciferase reporter, dexamethasone, overnight; 370,000 tested, 1% active; activation, % at 9.1 µM; in the data active = activation above about 7.8%;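 note: 0% = vehicle wells and 100% = reference activator wells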
dFosB act-1: mouse delta FosB homodimer activation | purified delta FosB, TAMRA-CDK5 oligo fluorescence polarization; percent of positive-control signal above neutral wells | activation, % at 25 µM | 340,000 tested, 0.99% active | AID 493131;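 active = mean activation above about 17%, with every replicate also reaching it, limit read from the data, passing the limit was not always enough; inconclusive = only one of the two conditions met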
Target sequence (P13346 whole entry, looked up): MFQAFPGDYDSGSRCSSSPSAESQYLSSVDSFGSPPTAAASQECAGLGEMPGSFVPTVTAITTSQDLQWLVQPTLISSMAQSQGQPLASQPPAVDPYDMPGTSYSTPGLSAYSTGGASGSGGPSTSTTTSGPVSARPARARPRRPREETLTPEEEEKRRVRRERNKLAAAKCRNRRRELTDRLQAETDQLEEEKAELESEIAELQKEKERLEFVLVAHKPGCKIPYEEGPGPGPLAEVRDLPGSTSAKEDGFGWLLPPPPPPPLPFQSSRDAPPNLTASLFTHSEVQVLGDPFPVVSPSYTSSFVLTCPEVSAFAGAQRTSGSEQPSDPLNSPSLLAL
DYRK1A inh: blocks rat Dyrk1A kinase activity | Q63470 | ADP-Glo luminescence, NFATc1 peptide | 310,000 tested, 0.43% active | inhibition, % at 12.5 µM; in the data active = inhibition above about 50%;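 note: plate controls were vehicle with enzyme for no effect and no enzyme for full effect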
dFosB act-2: enhances mouse delta FosB homodimer binding to DNA | shares compounds with dFosB act-1 | activation, % at 24.9 µM | purified delta FosB, TAMRA-CDK5 oligo fluorescence polarization; normalised: neutral wells 0, positive control 100 | 2,400 tested, under 10 active;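 active = highest replicate activation at or above 34% and every replicate reaching that threshold; inconclusive = meets only one of the two criteria; inactive = meets neither criterion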;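 note: higher polarization means more probe DNA bound by delta FosB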
Numbers without * were called inactive; ? = inconclusive; / = no result shown.

SMILES	CDK5 inh	esBAF inh	Rtt109 HAT inh	SMARCA2 activ	dFosB act-1	DYRK1A inh	dFosB act-2
C[C@@H]1CCCCO[C@H](CN(C)Cc2ccccc2)[C@@H](C)CN([C@@H](C)CO)C(=O)c2cc(NC(=O)CCC(F)(F)F)ccc2O1	/	-1.3	/	/	/	/	/
Cc1ncc(/C=C2\C(=O)Nc3ccccc32)[nH]1	/	/	/	-0.1	/	/	/
C[C@@H]1CN([C@@H](C)CO)C(=O)c2cc(NC(=O)c3ccncc3)ccc2O[C@@H](C)CCCCO[C@H]1CN(C)Cc1ccccc1	/	1.5	/	/	/	/	/
CC(=O)Nc1ccc(NC(=O)CNC(=O)c2sc3ccccc3c2Cl)cc1	-0.1	4.6	12.8	-2.3	42.1*	1.3	1.4
O=C(CCN1CCCCC1)N[C@@H]1CC[C@@H](CCNS(=O)(=O)c2ccccc2)O[C@H]1CO	/	-8.0	/	/	/	/	/
COc1cc(/C=C/C(=O)OCC(=O)NCC(=O)Nc2cccc(C)c2C)ccc1OC(F)F	-0.8	-5.3	-12.7	-0.7	20.4*	/	3.1
COc1ccc(NC(=O)c2cc(-c3ccc(OC)c(OC)c3)on2)cc1OC	-0.2	0.6	-1.1	-1.3	-4.7	-0.2	/
CC(=O)Nc1ccc(NC(=O)CCCCCN2C(=O)c3ccccc3C2=O)cc1	0.0	-9.8	-5.7	-1.7	24.6*	-2.3	-0.8
CCOC(=O)c1ccc(NC(=O)CC2S/C(=N/N=C3/NC(=O)CS3)NC2=O)cc1 (centres undefined)	1.0	/	-8.5	-2.4	22.9*	/	0.5
C[C@H]1CN([C@@H](C)CO)C(=O)Cc2cc(NS(=O)(=O)c3cn(C)cn3)ccc2O[C@@H]1CN(C)C(=O)NC1CCCCC1	/	0.0	/	/	/	/	/
Cc1sc(NC(=O)CSc2nnc(COc3ccc(Cl)cc3)n2C)c(C#N)c1C	0.2	-7.9	0.0	-1.1	22.3*	2.9	2.2
COc1ccc(-c2nnn(CC(=O)NCc3cccs3)n2)cc1OC	0.4	2.5	-12.4	-3.3	29.6*	-2.7	-1.5
CCOC(=O)c1cnc(SCC(=O)Nc2sc(C)c(C)c2C#N)nc1N	4.9	-5.7	1.5	-0.8	45.0*	-0.5	-1.3
C[C@H]1CN([C@@H](C)CO)C(=O)Cc2cc(NC(=O)Nc3ccc4c(c3)OCO4)ccc2O[C@@H]1CN(C)Cc1ccc(-c2ccccc2)cc1	/	4.0	/	/	/	/	/
CC[C@H](C)[C@@H]1NC(=O)c2cc([N+](=O)[O-])cc(F)c2NCCCC[C@@H](C(N)=O)NC(=O)[C@H](CCCCN)NC1=O	3.1	-7.3	-1.1	-0.7	20.7*	2.0	3.4
O=C(NNC(=O)c1sc2ccccc2c1Cl)Nc1ccc(Cl)cc1	-0.6	-9.8	-12.6	0.1	18.9*	6.7	1.1
COc1cccc(CNC(=O)C2CCC(CNc3nc(=S)[nH]c4ccccc34)CC2)c1 (centres undefined)	2.1	-4.6	-8.7	-2.6	37.5*	-1.2	2.1
CCOC(=O)c1cnc(SCC(=O)Nc2cc(C(F)(F)F)ccc2N2CCOCC2)nc1N	-0.8	-10.6	-3.3	1.1	20.5*	-1.0	-1.0
Cc1cc(C)c2nc(C(F)(F)F)c(C#N)c(N)c2c1	1.6	-7.2	-2.5	-1.9	7.6	10.0	/
O=C(CCc1ccccc1)Nc1nc2n(n1)C(c1ccccc1)CC(=O)N2 (centres undefined)	0.7	-9.1	16.1	1.7	27.0*	-4.7	-0.7
O=C(C[C@@H]1C=C[C@@H](NC(=O)Nc2cc(F)ccc2F)[C@H](CO)O1)NCc1ccc2c(c1)OCO2	/	-0.2	/	/	/	/	/
O=C(COC(=O)c1cccnc1Cl)NCc1ccc2c(c1)OCO2	-1.0	/	4.3	-0.7	7.8	0.1	/
CCCN1C[C@H](C)[C@@H](OC)CN(C)C(=O)c2ccc(NC(=O)c3ccc(F)cc3)cc2OC[C@H]1C	/	-0.6	/	/	/	/	/
COC(=O)c1ccc(Nc2cc(C)nc3ccc(C)cc23)cc1	1.2	/	0.9	2.6	-8.1	7.5	/
O=C(C[C@H]1CC[C@H]2[C@@H](COC[C@@H](O)CN2C(=O)c2cccnc2)O1)Nc1ccc(-c2ccccc2)cc1	/	7.6	/	/	/	/	/
SMILES	CDK5 inh	esBAF inh	Rtt109 HAT inh	SMARCA2 activ	dFosB act-1	DYRK1A inh	dFosB act-2
CCOC(=O)c1sc(NC(=O)CSc2nc3c(cc2C#N)CCCCCC3)c(C#N)c1C	0.8	-3.4	-13.4	6.5	18.6*	6.4	4.1
Nc1c(S(=O)(=O)c2cccs2)c2nc3ccccc3nc2n1Cc1cccs1	0.3	8.9	-1.2	0.1	25.9*	-3.8	-0.1
O=C(COC(=O)c1cccnc1Nc1cccc(C(F)(F)F)c1)NCc1ccc2c(c1)OCO2	0.0	-3.0	2.2	-0.7	19.1*	-6.7	3.1
CCCN(C)C[C@H]1OCCCC[C@H](C)Oc2ccc(NS(=O)(=O)c3ccc(F)cc3)cc2C(=O)N([C@H](C)CO)C[C@H]1C	/	-3.6	/	/	/	/	/
COc1ccc(NC(=O)c2cn(C)c(=O)c3cc(OC)c(OC)cc23)c(OC)c1	0.3	0.7	10.9	3.5	19.7*	-3.4	2.3
CNC[C@H]1Oc2ccc(NC(=O)C3CC3)cc2CC(=O)N([C@@H](C)CO)C[C@H]1C	/	-1.8	/	/	/	/	/
Cc1ccc(CNC(=O)COC(=O)c2cc(=O)[nH]c3ccccc23)cc1	0.0	1.5	1.4	3.2	54.7*	-1.6	-1.4
Cc1cc(C)cc(NC(=O)C(OC(=O)c2ccc(NC(=O)CC#N)cc2)c2ccccc2)c1 (centres undefined)	0.7	-1.7	-3.5	-1.9	28.4*	3.1	3.0
COc1ccc(N(CC(=O)NC2CCCCCC2)S(=O)(=O)c2ccc(C)cc2)cc1OC	-2.1	-2.3	-3.0	-0.2	26.8*	3.9	-0.9
CNC(=O)C[C@H]1CC[C@@H]2[C@H](COC[C@H](O)CN2Cc2ccc(Cl)c(Cl)c2)O1	/	-0.1	/	/	/	/	/
CN(C)c1nc(NCc2ccccc2)nc(N/N=C/c2cccc(Br)c2)n1	0.1	3.7	0.5	-3.2	57.3*	-2.5	3.7
O=C(C[C@H]1CC[C@H](NC(=O)Nc2cc(F)ccc2F)[C@@H](CO)O1)NCc1ccccn1	/	-1.4	/	/	/	/	/
C[C@@H]1CN([C@@H](C)CO)C(=O)Cc2cc(NC(=O)NC3CCCCC3)ccc2O[C@H]1CN(C)C(=O)Nc1ccc2c(c1)OCO2	/	-1.5	/	/	/	/	/
C[C@@]12C(=O)Nc3ccc(Br)cc3C(=O)N1[C@H]1c3cc(Br)ccc3OC[C@@H]1[C@@H]2c1ccccc1	-1.7	-10.6	9.0	-0.7	38.1*	-1.1	-6.9
COCCNC(=O)COc1ncnc2ccc(Br)cc12	0.0	7.3	-7.3	0.3	-3.3	4.4	/
O=C(C[C@@H]1CC[C@H]2[C@@H](COC[C@H](O)CN2C(=O)c2ccc(F)cc2)O1)N1CCCCC1	/	0.2	/	/	/	/	/
O=C(COc1ccccc1)Nc1nnc(-c2ccccc2)o1	-1.0	2.6	-13.1	0.3	-0.5	-3.8	/
O=C(Cc1ccccc1)Nc1nnc(-c2cccc([N+](=O)[O-])c2)s1	1.3	/	-2.5	-0.4	-6.3	-2.5	/
C[C@H](O)C#Cc1cnc2c(c1)C(=O)N([C@H](C)CO)C[C@H](C)[C@H](CN(C)C(=O)Cc1ccccn1)O2	/	-1.7	/	/	/	/	/
